Measurements reported in ChEMBL document CHEMBL3433997, “St. Jude Leishmania screening dataset” (2016).

Legend:
Type in all cases: functional
[1] = molecular target: Solute carrier family 2, facilitated glucose transporter member 1 (Homo sapiens) (UniProt P11166); test: ST_JUDE_LEISH: Cytotoxicity at 2uM final concentration against transgenic Leishmania Mexicana promastigotes LmGLUT1 that are glucose transport deficient and complemented with the human glucose transporter GLUT1. Activity is measured by DNA content using SYBR green in vitro
Solute carrier family 2, facilitated glucose transporter member 1 (Homo sapiens), sequence (P11166 whole entry): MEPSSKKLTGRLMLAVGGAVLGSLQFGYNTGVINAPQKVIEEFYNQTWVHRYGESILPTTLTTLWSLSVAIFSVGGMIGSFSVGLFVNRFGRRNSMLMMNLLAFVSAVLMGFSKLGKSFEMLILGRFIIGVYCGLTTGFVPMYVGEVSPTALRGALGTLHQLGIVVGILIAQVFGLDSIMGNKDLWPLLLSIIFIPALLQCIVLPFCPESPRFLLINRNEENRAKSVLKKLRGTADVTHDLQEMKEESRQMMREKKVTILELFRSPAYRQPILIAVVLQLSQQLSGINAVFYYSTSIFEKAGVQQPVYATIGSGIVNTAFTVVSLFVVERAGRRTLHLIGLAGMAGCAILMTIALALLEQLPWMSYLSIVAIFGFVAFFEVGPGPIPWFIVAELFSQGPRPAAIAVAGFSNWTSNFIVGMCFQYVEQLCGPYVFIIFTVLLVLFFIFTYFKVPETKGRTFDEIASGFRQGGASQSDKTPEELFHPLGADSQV

[2] = molecular target: Hexose transporter 1 (Plasmodium falciparum) (UniProt O97467); test: ST_JUDE_LEISH: Cytotoxicity at 2uM final concentration against transgenic Leishmania Mexicana promastigotes LmPfHT that are glucose transport deficient and complemented with the Plasmodium falciparum hexose transporter. Activity is measured by DNA content using SYBR green in vitro
[3] = molecular target: Glucose transporter (Leishmania mexicana) (UniProt O61059); test: ST_JUDE_LEISH: Cytotoxicity at 2uM final concentration against transgenic Leishmania Mexicana promastigotes LmGT2 that are glucose transport deficient and complemented with the L. Mexicana glucose transporter 2. Activity is measured by DNA content using SYBR green in vitro

| Structure (SMILES) | inhibition [1] [%] | inhibition [2] [%] | inhibition [3] [%] |
| --- | --- | --- | --- |
| O=C1C2C(c3ccc(Cl)c(Cl)c3)N3CC(OCc4ccccc4)CC3(C(=O)O)C2C(=O)N1c1ccc(Br)cc1 (stereo not given) | 4.62 | 4.75 | 3.46 |
| CC(CNC(=O)c1cc2c(Cl)cc(Cl)cc2[nH]1)CNc1cc(=O)c2ccccc2[nH]1 (stereo not given) | -0.17 | 1.37 | 2.08 |
| Cc1ccc(C(=O)Nc2cc(S(=O)(=O)N3CCCC3)ccc2OCC(F)(F)F)cc1 | 3.23 | 4.19 | 4.69 |
| CS(=O)(=O)c1ccc(CNCc2cccc(-c3cccc(-c4nc5ccccc5[nH]4)c3)c2)cc1 | 2.3 | 0.28 | -2.15 |
| COc1ccc(-c2c(C(F)(F)F)nn(C)c2NC(=O)Nc2ccc(F)cc2F)cc1 | -1.15 | -0.84 | 1.24 |
| CCn1cc(C=C2Oc3c(ccc(O)c3CN3CCCCC3)C2=O)c2cc(OC)ccc21 | 3.02 | 2.04 | -0.31 |
| CN(C)C(=O)c1ccc(CN(Cc2cccc(OC(C)(C)C)c2)Cc2ccc3c(c2)OCCO3)cc1 | 0.24 | -0.56 | 1 |
| Fc1ccc(C=NN=c2cc[nH]c3ccc(C(F)(F)F)cc23)cc1 | 6.39 | 6.15 | 5.46 |
| Nc1nc(N)c2c(Cc3ccccc3)cccc2n1 | 0.09 | 4.13 | 2.02 |
| Cc1cccc2nc(-c3ccc(-c4ccc(NC(=O)CN5CCN(C)CC5)cc4)cc3)[nH]c12 | 2.26 | 1.8 | 4.7 |
| Fc1ccc2[nH]c(-c3ccc(-c4ccc(CNCC5CCCO5)cc4)cc3)nc2c1 (stereo not given) | 12.4 | 11.2 | 7.73 |
| COc1cccc(Nc2nc(C)cc(NCc3ccc(-c4c(C)noc4C)cc3)n2)c1 | 14.8 | 13.4 | 3.73 |
| O=C(Nc1ccc(Br)cc1)c1cc(Br)ccc1NS(=O)(=O)c1cc(C(F)(F)F)cc(C(F)(F)F)c1 | -2.23 | 0.04 | -0.28 |
| CNC(=O)c1cnc(Nc2ccc(N3CCOCC3)cc2)nc1Nc1cccc(OC)c1 | -0.53 | -1.08 | -2.23 |
| CO/C(=C\C=C\c1cc2cc(Cl)c(Cl)cc2[nH]1)C(=O)NCCCCN1CCN(c2ccccc2OC)CC1 | 3.1 | 2.16 | 1.91 |
| O=c1ccc2ncc(Cl)c3c2n1CC3CN1CCC(NCc2cc3c(cn2)OCCO3)CC1 (stereo not given) | 8.8 | 14.5 | 5.05 |
| Clc1ccc(CNC2CCN(CC3CCCCC3)CC2)cc1 | 5.87 | 11.2 | 10.2 |
| COc1ccc2ncc(F)c(CCN3CC[C@@H](CNCc4nc5c(cc4C)SCC(=O)N5)C3)c2n1 | 3.29 | 3.35 | 0.49 |
| Cc1cccc2nc(-c3ccc(-c4cccc(NC(=O)c5ccncc5)c4)cc3)[nH]c12 | 0.03 | -0.47 | 1.08 |
| COc1cccc(Nc2nc(N)c3ccccc3n2)c1 | 22.4 | 18.8 | 7.62 |
| Cc1cccc2nc(-c3ccc(-c4cccc(CNCc5ccc(S(C)(=O)=O)cc5)c4)s3)[nH]c12 | 12.5 | 9.13 | 9.52 |
| Cc1nc(N)nc(N)c1OCCCOc1ccccc1Br | 46.9 | 61.8 | 43.6 |
| Cc1nnc2sc(-c3cccc(NC(=O)c4ccc(N5CCCCC5)c([N+](=O)[O-])c4)c3)nn12 | 0.34 | -1.03 | -0.5 |
| CC(=O)NC1=NC(C)(C)N(OCc2ccc(Cl)c(Cl)c2)C(NC(C)=O)=N1 | -0.21 | -0.25 | -1.61 |

| Structure (SMILES) | inhibition [1] [%] | inhibition [2] [%] | inhibition [3] [%] |
| --- | --- | --- | --- |
| Cc1cc(-c2cnc(N)c(-c3ccc(N4CCN(C)CC4)nc3)c2)cc(C)c1O | 1.2 | 0.69 | 0.74 |
| CC1(C)NC(N)=NC(=N)N1OCCCc1cccc(C(F)(F)F)c1 | -0.43 | -0.35 | 1.25 |
| O=C(Nc1cccc(CN2CCCN(CC3CCCCC3)CC2)c1)c1ccc(Cl)c(Cl)c1 | 12.1 | 12.2 | 10.5 |
| COc1cc2c(cc1S(=O)(=O)c1ccc(NC(=O)c3cc4ccccc4s3)cc1)CCN(C)CC2 | -1.48 | 3.2 | 1.94 |
| CCc1cn2c3c(cc(C(=O)N[C@@H](Cc4ccccc4)[C@H](O)CNC4CC4)cc13)N(CC)S(=O)(=O)CC2 | -0.74 | -0.31 | 0.02 |
| COc1cc(CS(C)(=O)=O)ccc1Nc1nccc(-c2c(-c3cccc(NC(=O)c4c(F)cccc4F)c3)nn3ccccc23)n1 | 13.5 | 20.7 | 7.36 |
| O=C(/C=C/c1ccc(Cl)c(Cl)c1)N1CCC(CNCc2cccc3cc[nH]c23)CC1 | 1.64 | 0.75 | 1.48 |
| N=C(N)NC(=O)Nc1cc(Cl)c(Cl)c(Br)c1 | 6.7 | 5.82 | 2.08 |
| CC(C)c1ccc(CN2CCC(NC(=O)c3ccc(-c4cccc(F)c4)s3)CC2)cc1 | 1.18 | -0.01 | -0.6 |
| O=C(Nc1cccc(-c2nn3ccccc3c2-c2ccnc(Nc3cccc(C(F)(F)F)c3)n2)c1)c1c(F)cccc1F | 0.32 | 1.06 | 0.07 |
| O=C(NCCN1CCCC1)c1cc(-c2ccc(Cl)c(O)c2)c(-c2ccncc2)o1 | 2.96 | 4.79 | 0.49 |
| N#Cc1ccc(CN2CCC(Oc3ccc(NC(=O)c4ccco4)cc3Cl)C2)cc1 (stereo not given) | 3.53 | 0.89 | -0.68 |
| OCCN1CCN(c2nc(Nc3cccc(F)c3)c3cnn(-c4ccccc4)c3n2)CC1 | 3.91 | 0.94 | -2.4 |
| Cc1ccnc(-n2c(C)cc(C=C3SC(=Nc4ccccc4)N(Cc4ccco4)C3=O)c2C)c1 | 2.02 | 2.85 | 4.69 |
| CC(C)NCc1ccc(-c2cccc(NC(=O)c3cccc(C#N)c3)c2)cc1 | 2.87 | 2.38 | -2.27 |
| O=C(Nc1ccc(Oc2cccnc2)cc1)C1CCN(Cc2cc(Cl)ccc2O)CC1 | 2.3 | 4.55 | 1.47 |
| CC(C)(CNC(=O)[C@@H]1CCCCN1)c1nc(-c2ccc(Cl)c(O)c2)c(-c2ccncc2)[nH]1 | 2.07 | 2.19 | 1.02 |
| O=C(NCCN1CCCCC1)N1CCCN(c2ncnc3cc(-c4ccccc4)sc23)CC1 | 2.21 | 1.64 | 2.05 |
| Cn1nc(-c2cccc(CNC3CCc4ccccc43)c2)c2cnc(NC3CCCC3)nc21 (stereo not given) | 2.84 | 5.46 | 3.3 |
| O=S(=O)(NCCN1CCCC1)c1cccc(-c2ccccc2CNC2Cc3ccccc3C2)c1 | 60.1 | 16 | 10.6 |
| O=S(=O)(Nc1ccc2nccc(N3CCNCC3)c2c1)c1ccc2oc3ccccc3c2c1 | 4.08 | 6.5 | 5.02 |
| CCOC(=O)c1ccc(NC(=O)Nc2cccc(-c3ccc(-c4nc5cc(C(F)(F)F)ccc5[nH]4)cc3)c2)cc1 | -0.08 | 1.53 | 0.3 |
| NC(=O)C1CCN(Cc2ccc(-c3ccc(-c4nc5cc(C(F)(F)F)ccc5[nH]4)s3)cc2)CC1 | 4.68 | 3.12 | 4.69 |
| NC(=O)c1cnc2cc(-c3ccoc3)ccc2c1Nc1ccc(NC(=O)Nc2ccccc2Cl)cc1 | 2.28 | 0.16 | -3.01 |

| Structure (SMILES) | inhibition [1] [%] | inhibition [2] [%] | inhibition [3] [%] |
| --- | --- | --- | --- |
| CN1CCN(CCNc2c3ccccc3nc3c2ccc2ccccc23)CC1 | 84.6 | 88 | 81.5 |
| Cc1n[nH]c2ccc(-c3cc(OC[C@@H](N)Cc4ccccc4)cnc3-c3ccc(OCc4cccc(F)c4)cc3)cc12 | -0.24 | 0.68 | -0.73 |
| O=C(N/C=N/c1cc([N+](=O)[O-])c(-c2cccnc2)n1-c1ccc(O)cc1)c1ccccc1 | -0.13 | -1.73 | -1.68 |
| Cc1cc(=NN=CC=Cc2ccccc2)c2ccccc2[nH]1 | 1.28 | 2.74 | 0.81 |
| O=C(/C=C/c1ccc(Cl)c(Cl)c1)NCCCCCN1CCCC(CCCNC(=O)Nc2ccc(C(F)(F)F)cc2)C1 (stereo not given) | 11.3 | 9.28 | 5.82 |
| O=C(Nc1ccc2c(c1)CCN(C1CCC1)CC2)c1cn(-c2ccccc2)nc1-c1ccccc1 | 5.38 | 3.65 | 0.52 |
| Nc1nnc(-c2ccc(Cl)c(Br)c2)c(N)n1 | -0.74 | 1.8 | 4.94 |
| CCN(C)CCCn1c(N(C)C)nc2cc(-n3cnc4cc(-c5ccc(Cl)cc5)sc4c3=O)ccc21 | 8.73 | 10.9 | 3.62 |
| Cc1[nH]c(C)c(-c2ccc(CCc3ccc(N)cc3)cc2)c(=O)c1Cl | 4.43 | 6.39 | 1.77 |
| Cc1cccc2nc(-c3ccc(-c4ccc(CN5CCN(c6ccncc6)CC5)cc4)cc3)[nH]c12 | 33.3 | 29.1 | 13.4 |
| Cc1cccc2nc(-c3ccc(-c4ccc(CN5CCC(CCN6CCCCC6)CC5)cc4)cc3)[nH]c12 | 8.93 | 7.95 | -1.41 |
| CCOC(=O)c1ccc(N2CCN(c3cc(Cl)ccc3C)CC2)c(NC(=O)Nc2ccc(Cl)c(Cl)c2)c1 | -3.21 | -3.18 | -0.61 |
| COC(=O)C(NC(=O)c1ccc(-c2ccc(-c3nc4ccccc4[nH]3)s2)cc1)c1ccc(O)cc1 (stereo not given) | 3.31 | 2.37 | 3.11 |
| CCCc1cn2c3c(cc(C(=O)N[C@@H](Cc4ccccc4)[C@H](O)CNC4CCOCC4)cc13)N(CC)S(=O)(=O)CC2 | 1.86 | 2.35 | 1.03 |
| CCC[C@@H]([C@@H](CC1CCC(C)CC1)C(=O)N[C@@H](CCCCNC(=O)c1ccccn1)C(=O)Nc1nccs1)N(O)C=O (stereo not given in full) | 2.27 | 4.29 | 1.8 |
| O=C(NCc1ccc(Cl)cc1)c1ccc(C(=O)NCC2CCCN2CC2CCCCC2)cc1 (stereo not given) | 2.97 | 1.54 | 1.14 |
| Cc1nc2nc(N)nc(N)c2c(C)c1Cc1ccc(C(N)=O)cc1 | 1.68 | 1.64 | 0.21 |
| CN(C)CCCOc1ccc(CCNCc2cccc(Oc3ccc(Cl)cc3)c2)cc1 | 14 | 16.4 | 13.7 |
| O=C(Nc1ccc(C(F)(F)F)cc1)NC1CCN(c2ccnc3ccccc23)C1 (stereo not given) | 8.02 | 7.55 | 7.55 |
| CCOC(=O)c1cc2c(CCN3C(=O)c4ccccc4C3=O)cn(C)c2cc1-c1ccncc1 | 93 | 91 | 90.9 |
| NC1=NC2(CCCCC2)N(Cc2ccc(Cl)c(Cl)c2)C(N)=N1 | -1.03 | -0.28 | -0.42 |
| CC(C)[C@H](NC(=O)c1ccc(O)c(-c2ccc(Cl)c(Cl)c2)c1)C(=O)NCCN1CCCC1 | -0.22 | -0.09 | 0.36 |
